Assay outcomes from PubChem BioAssay.
SARS PLP yeast – qHTS of Yeast-based Assay for SARS-CoV PLP; 330,000 tested, 0.19% active; S. cerevisiae expressing SARS-CoV PLpro, growth rescue; Potency, µM (titrated, usually from 32.9 µM), without a hit: top-dose activity, positive = growth rescue, hits mostly activators; calls by dose curve; note: potency is the fitted concentration of half-maximal effect; 0% is about no effect; nearly all actives have a fitted effect of over 55% in size
HCMV inh – qHTS Assay for inhibitors of the human cytomegalovirus (HCMV). activity change, negative = inhibition, % at 57.5 µM. HFF cells, HCMV-luciferase reporter, 72 h; hits give low values. 410,000 tested, 4.5% active; in the data active = activity change below about -60%; inconclusive = no clear call, values can overlap the other calls; inactive = above about -39%; note: % is set by controls: 0 for no effect and ±100 for the full control effect
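Human foreskin fibroblasts infected with luciferase-reporter HCMV at MOI 1 PFU/cell, compounds at two doses. Luciferase measured 72 h post infection; normalized to buffer-only basal and Salinomycin (10uM) controls.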
LASV entry inh – qHTS for Inhibitors of binding or entry into cells for Lassa Virus | Potency, µM (highest dose often 37.9 µM), for inactives: top-dose activity change, negative = inhibition, hits mostly inhibitors | 300,000 tested, 1.2% active | Lassa virus pseudotype entry inhibition, cell reporter | AID 540256, 2011; calls by dose curve; tested in HEK293 cells; note: potency is the fitted concentration of half-maximal effect; % is set by controls: 0 for no effect and ±100 for the full control effect; nearly all actives have a fitted effect of over 50% in size
FMDV inh – High Throughput Screening for Foot and Mouth Disease Virus Antivirals. FMDV antiviral cell-based qHTS. Potency, µM (doses to about 57.9 µM), for inactives: at the top dose activity change, negative = inhibition, usual class: inhibitors. 410,000 tested, 1.2% active; calls by dose curve; tested in HEK293T cells; note: read-out not given here; potency is the fitted concentration of half-maximal effect; % is set by controls: 0 for no effect and ±100 for the full control effect; nearly all actives have a fitted effect of over 45% in size
MARV entry inh – qHTS for inhibitors of binding or entry into cells for Marburg Virus | Marburg virus pseudotyped entry inhibition, cell reporter | Potency, µM (top dose mostly 37.8 µM), for inactives: top-dose activity change, negative = inhibition, most hits filed as inhibitors | 300,000 tested, 1.8% active | AID 540276, 2011; calls by dose curve; tested in HEK293 cells; note: potency is the fitted concentration of half-maximal effect; % is set by controls: 0 for no effect and ±100 for the full control effect
HCV inh – qHTS Assay for Inhibitors of Hepatitis C Virus (HCV); Huh7.5.1 HCVcc-Cre infection, luciferase reporter, 44 h; Potency, µM (top dose mostly 41.8 µM), inactives show top-dose activity change, negative = inhibition, usual class: inhibitors; 340,000 tested, 3.4% active; active = well fitted inhibition curve with a large enough effect; inconclusive = small, poorly fitted or top-dose-only effect, or another doubt; inactive = no such curve, though single readings can be large or run the other way; note: potency is the fitted concentration of half-maximal effect; % is set by controls: 0 for no effect and ±100 for the full control effect
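HCVcc-Cre virus at an moi near 0.5 was added right after compound to cells cultured 4 h from seeding (1,000 cells/well). Luciferase activity was determined 44 h later, 15 min after substrate addition at RT.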
Numbers without * were called inactive; ? = inconclusive; · = not tested or not shown; + = active, no number; ! = not confirmed by another sample; [ ] = dose if it differs, or a comment. Most compounds without a hit are left out; they make up all but 8% or so of the library.

SMILES | SARS PLP yeast | HCMV inh | LASV entry inh | FMDV inh | MARV entry inh | HCV inh
O=C(Nc1c(Cl)cccc1Cl)Oc1cccc2cccnc12 | · | -98* | · | -9% | · | ·
Cc1nc(N2CCN(c3ccccn3)CC2)c2c(C)c(C(=O)N3CCN(c4ccccc4F)CC3)sc2n1 | -3% | 14 | ? | ? | 7.9µM* | 32µM*
COc1cccc(-c2nc(C(=O)NCCCN3CCOCC3)cc3c2[nH]c2ccccc23)c1 | -6% | -74* | · | -28% | · | 11µM*
c1ccc(C2NCCc3c2[nH]c2ccccc32)cc1 (centres undefined) | · | · | · | · | 23%[14.2 µM] | ·
O=C1/C(=C/c2ccccc2Cl)SC(=S)N1CCC(=O)N1CCCCC1CCO (centres undefined) | -51% | -81* | · | -12% | · | 18%
Clc1ccc(SCNc2ccccc2Cl)cc1 | -1% | -25 | · | -22% | · | -1%
O=C(Nc1ccc(Br)cc1)c1cc(S(=O)(=O)NC2CCCC2)ccc1F | · | -35 | ? | 5% | · | ·
Cc1ccccc1N=Nc1ccc(O)c2ncccc12 | 3.5µM* | -93* | ? | 0% | 5.6µM* | ?
CC(=O)NCCC(=O)Nc1sc2c(c1-c1nc3ccccc3[nH]1)CCCC2 | 3% | -16 | -17% | 11% | -6% | 11µM*
O=C(CSc1ccccn1)Nc1nc2ccccc2s1 | 8% | -66* | 5% | 37% | ? | -19%
CCCCCCCSc1cc(OC)c(CCNC)cc1OC | -10% | -99* | ? | 0% | ? | ?
Cc1onc(-c2ccccc2Cl)c1C(=O)Nc1cccc2cccnc12 | -10% | -99* | ? | ? | ? | 7.1µM*
CCOC(=O)N1CCC(NC(=O)c2ccc3c(c2)ncn3C2CCCC2)CC1 | -3% | -68* | · | 8% | · | -1%
CN(C)c1ccc(C(CNS(=O)(=O)c2ccc([N+](=O)[O-])cc2)N2CCOCC2)cc1 (centres undefined) | -8% | 9 | 6% | -9% | 4%[46.1 µM] | 0%
O=C1c2ccccc2C(=O)N1CC1CCCO1 (centres undefined) | 1% | · | 5% | 1% | 2% | ?
O=C(NCc1nnc(SCc2ccc(C(F)(F)F)cc2)n1-c1ccccc1)C12CC3CC(CC(C3)C1)C2 | -15% | -19 | ? | ? | 11µM* | ?
COc1cccc(CN2CCCC(c3nc(-c4ccncc4)ncc3-c3ccccc3)C2)c1O (centres undefined) | · | · | · | -26% | · | ·
COc1ccc(-c2cnc(C)o2)cc1S(=O)(=O)Nc1ccc(OC(F)(F)F)cc1 | · | -7 | -24%[46.1 µM] | 24% | · | ·
Cc1nnc(Oc2ccc([N+](=O)[O-])cc2)c2ccccc12 | 2% | -96* | · | 43% | · | -2%
O=C(Cn1cnc([N+](=O)[O-])c1)Nc1cc(Oc2ccc(Cl)cc2Cl)cc([N+](=O)[O-])c1 | 24% | -73* | ? | -10% | ? | 6.3µM*
Cc1sc2ncn(CC(=O)Nc3cccc(C(F)(F)F)c3)c(=O)c2c1S(=O)(=O)N1CCC(C)CC1 | · | -4 | 6%[46.1 µM] | 3% | -5%[46.1 µM] | ·
CCOC(=O)CN(C(=O)COc1nc(-c2ccccc2)cc(C)c1C#N)c1ccccc1C | -2% | 12 | · | -20% | · | ?
CCC[C@H]1[C@@H](NS(=O)(=O)c2cccs2)CC[C@@]23CCCN2C(=O)CCC[C@@H]13 | · | -5 | · | · | · | ·
CC1CN(S(=O)(=O)c2cccc(-c3cn4ccccc4n3)c2)CC(C)O1 (centres undefined) | 15% | -86* | ? | · | ? | ?
O=C(CN1CCOCC1)N/N=C/c1ccco1 | 1% | -20 | 15% | 12% | ? | 0%
SMILES | SARS PLP yeast | HCMV inh | LASV entry inh | FMDV inh | MARV entry inh | HCV inh
CC(C)Cc1ccc(CN2CCCC(NC(=O)c3ccnn3C)C2)cc1 (centres undefined) | 7% | -80* | ? | ? | 10µM* | 11µM*
N#Cc1ccc2c(c1)nc1ccccn12 | -4% | ? | -2% | 22% | 12%[46.1 µM] | 5%
CCOC(=O)C(=CNc1cc(Cl)c(-c2ccco2)c(Cl)c1)C(=O)OCC | -1% | 9 | · | -26% | · | 13µM*
CCc1nnc(NC(=O)c2ccc(S(=O)(=O)N(C)c3ccccc3)cc2)o1 | 7% | -75* | ? | 0% | ? | 7.1µM*
O=C(c1ccc(C(F)(F)F)cc1)C1CCCN(Cc2ccncc2)C1 (centres undefined) | 0% | ? | · | ? | -29%[46.1 µM] | 6.3µM*
Cc1ccc(Cc2nc3ccccc3nc2SCC(=O)NCc2ccc(F)cc2)cc1 | · | -5 | 19%[46.1 µM] | -19% | · | ·
O=C(CNc1ccccc1)N/N=C/c1c(O)ccc2ccccc12 | 1% | -89* | · | 8% | · | 10µM*
COC(=O)[C@@]1(Cc2ccc(F)cc2)[C@H]2c3cc(C(=O)N4CCCC4)n(Cc4ccccc4)c3C[C@H]2CN1C(=O)c1ccccc1 | · | -26 | · | ? | · | ·
COc1ccc(OC)c(NC(=O)CCc2c(C)nc3c(c(C)nn3C(C)(C)C)c2C)c1 | · | -4 | 0%[46.1 µM] | -13% | ? | ·
COCCNc1nc(NCc2ccccc2)nc2ccsc12 | · | -61* | · | ? | · | ·
COc1cccc([C@@H]2[C@@H](C)CC[C@@H]3C(=O)NC[C@H](O)CN32)c1 | · | · | · | · | -11%[14.2 µM] | ·
Cc1ccc(C2=NC(=O)/C(=C/c3cc(O)c(O)c(Br)c3)S2)cc1 | 6.3µM* | 0 | -4%[46.1 µM] | ? | ? | -12%
COc1ccc(N(CCCN2C(=O)c3cccc4cccc(c34)C2=O)C(=O)c2cccc(OC)c2)cc1 | -12% | -12 | ? | -7% | ? | 11µM*
C1=C(c2ccccc2)CCNC1 | 1% | 55 | ? | -7% | ? | 14%
Cn1c(SCC2CCCO2)nnc1C1CCN(Cc2ccco2)CC1 (centres undefined) | · | · | · | -2% | · | ·
CCOc1ccc(S(=O)(=O)NCc2ccncc2)cc1NC(=O)c1ccccc1 | 0% | -87* | ? | -11% | 3.5µM* | 1.8µM*
COc1ccc(OCCNc2cc(N3CCCCC3)ccc2[N+](=O)[O-])cc1 | 3% | ? | ? | -21% | ? | ?
COc1ccc2c(c1)c1c(c(=O)n(Cc3ccccc3)c(=O)n1Cc1cc(C)ccc1C)n2C | · | 1 | ? | -16% | · | ·
Cc1[nH]c2ccc(C(=O)NCCCN3CCN(C)CC3)cc2c1C | 25% | 17 | · | -26% | · | 3%
CCOCCCNC(=O)c1cc(Sc2ccc(F)cc2)nc2ccccc12 | -12% | -62* | ? | -17% | ? | 5%
